Assay results reported in PubChem BioAssay (Tox21).
Records with an inconclusive call do not appear. A call without a number means that no potency is given here. Activity calls are given as the source filed them. The call rests on the fitted dose curve; in most records, active means well fitted activation curve with a large enough effect in the signal ratio in the repeat runs (not every such curve was filed as active); inconclusive means weak or mixed curves, or effect the other way; inactive means no such curve, though single readings can be large or run the other way; the % refers to the signal ratio.

molecular target: Peroxisome proliferator-activated receptor gamma (Homo sapiens) (UniProt P37231); test: qHTS assay to identify small molecule agonists of the peroxisome proliferator-activated receptor gamma (PPARg) signaling pathway (AID 743094); settings: HEK293H PPARg-UAS-bla, beta-lactamase FRET ratio, 17 h; series mostly up to 57 µM
Sequence (P37231 whole entry, looked up): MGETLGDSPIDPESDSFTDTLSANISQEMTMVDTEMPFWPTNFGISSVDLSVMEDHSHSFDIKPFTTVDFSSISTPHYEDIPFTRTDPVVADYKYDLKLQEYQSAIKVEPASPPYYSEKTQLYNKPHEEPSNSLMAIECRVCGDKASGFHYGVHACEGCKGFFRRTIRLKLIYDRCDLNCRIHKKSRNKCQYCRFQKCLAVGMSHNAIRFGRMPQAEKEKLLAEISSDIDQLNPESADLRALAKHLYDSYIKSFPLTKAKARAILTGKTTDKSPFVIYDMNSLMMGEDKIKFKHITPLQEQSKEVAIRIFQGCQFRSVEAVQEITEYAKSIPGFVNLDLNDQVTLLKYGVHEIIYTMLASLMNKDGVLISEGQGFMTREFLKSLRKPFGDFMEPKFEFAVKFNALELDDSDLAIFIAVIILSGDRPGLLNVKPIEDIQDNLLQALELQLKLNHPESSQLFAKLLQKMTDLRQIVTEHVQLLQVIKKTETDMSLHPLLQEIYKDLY
Excerpt: U.S. Tox21 Program National Center for Advancing Translational Sciences [NCATS] NIH Chemical Genomics Center [NCGC] U.S. Environmental Protection Agency [EPA] National Institutes of Environmental Health Sciences [NIEHS] National Toxicology Program [NTP] U.S. Food and Drug Administration [FDA] Tox21 Assay Overview: The peroxisome proliferator-activated receptors (PPARs) are lipid-activated transcription factors of the nuclear receptor superfamily with three distinct subtypes namely PPAR alpha, PPAR delta (also called PPAR beta) and PPAR gamma (PPARg). All these subtypes heterodimerize with Retinoid X receptor (RXR) and these heterodimers regulate transcription of various genes. PPAR-gamma receptor (glitazone receptor) is involved in the regulation of glucose and lipid metabolism. To identify the compounds that activate PPAR-gamma signaling, GeneBLAzer PPAR gamma UAS-bla HEK293H cell line (Invitrogen, Carlsbad, CA, USA) containing a beta-lactamase reporter gene under control of the control of an upstream activator sequence (UAS) stably integrated into HEK293H cells was used to screen Tox21 compound library.
Tox21 Assay Protocol Summary: PPARg-bla cells were dispensed at 3000 cells/6uL/well in 1536-well black wall/clear bottom plates using a Multidrop Combi (Thermo Fisher Scientific, Waltham, MA) dispenser. After the assay plates were incubated at 37C and 5% CO2 for 5 h, 23 nL of compounds dissolved in DMSO, positive controls or DMSO only was transferred to the assay plate by a Pintool station (Kalypsys, San Diego, CA). The assay plates were incubated at 37C for 17 h. After 1 uL of LiveBLAzerTM B/G FRET substrate was added using a Bioraptr Flying Reagent Dispenser (FRD) workstation (Beckman Coulter, Indianapolis, IN, USA), the plates were incubated at room temperature for 1 h, and fluorescence intensity was measured by an Envision plate reader (PerkinElmer, Shelton, CT).

| Compound | Potency |
| --- | --- |
| N#CCCl | inactive |
| Cc1c([N+](=O)[O-])c(C)c([N+](=O)[O-])c(C(C)(C)C)c1[N+](=O)[O-] | inactive |
| CCOC(=O)Cc1ccccc1 | inactive |
| CNC(=O)O/N=C(\C)C(C)S(C)(=O)=O (stereo not given) | inactive |
| COP(=S)(OC)Oc1nc(Cl)c(Cl)cc1Cl | inactive |
| CNN | inactive |
| ClC1=C(Cl)[C@]2(Cl)[C@@H]3[C@H]4C[C@H]([C@@H]5O[C@H]45)[C@@H]3[C@@]1(Cl)C2(Cl)Cl | inactive |
| C[C@H]1[C@H](c2ccc(Cl)cc2)SC(=O)N1C(=O)NC1CCCCC1 | inactive |
| [O]=[Cr](=[O])([OH])[O][Cr](=[O])(=[O])[OH] | inactive |
| OCC(Br)CBr (stereo not given) | inactive |
| CC(Cc1ccc2c(c1)OCO2)NO (stereo not given) | inactive |
| CCCCON=O | inactive |
| C=CCBr | inactive |
| CC(C)c1c(CN(C)C(C)Cc2ccccc2)n(C)n(-c2ccccc2)c1=O (stereo not given) | inactive |
| COCCC#N | inactive |
| CCN(CC)CCN1C(=O)CN=C(c2ccccc2F)c2cc(Cl)ccc21 | inactive |
| CC1CCCC1 | inactive |
| CC(Cl)CCl (stereo not given) | inactive |
| CNC(=O)/C=C(\C)OP(=O)(OC)OC | inactive |
| c1cc[n+]2c(c1)-c1cccc[n+]1CC2 | inactive |

| Compound | Potency |
| --- | --- |
| O=c1[nH]c(Cl)c(Cl)cc1Cl | inactive |
| Nc1nc(N)c(N)c(N)n1 | inactive |
| O=P(Cl)(Cl)Cl | inactive |
| Cc1ccn2nc(S(=O)(=O)Nc3c(F)cccc3F)nc2n1 | inactive |
| S=C=Nc1ccccc1 | inactive |
| Cc1cc(C2CC2)nc(Nc2ccccc2)n1 | inactive |
| CCCCN(CCCC)C(=S)S | inactive |
| CSC(C)(C)/C=N/O | inactive |
| CNC(=O)Oc1cc(C)cc(C(C)C)c1 | inactive |
| O=[N+]([O-])C(Br)Br | inactive |
| CC1=C2C[C@H]3[C@@H](CC=C4C[C@@H](O)CC[C@@]43C)[C@@H]2CC[C@]12O[C@@H]1C[C@H](C)CN[C@H]1[C@H]2C | inactive |
| CCNS(=O)(=O)C(F)(F)C(F)(F)C(F)(F)C(F)(F)C(F)(F)C(F)(F)C(F)(F)C(F)(F)F | inactive |
| Oc1cc(Cl)cc(Cl)c1 | inactive |
| Oc1ccc([C@H]2CNCc3c2ccc(O)c3O)cc1O | inactive |
| CCC1(CC)C(=O)N=C(O)NC1=O | inactive |
| C#CCO | inactive |
| Cc1ccccc1OP(=O)(Oc1ccccc1C)Oc1ccccc1C | inactive |
| O=S(=O)(O)F | inactive |
| C#CC1(O)CCCCC1 | inactive |
| CC(C)N(C(=O)CCl)c1ccccc1 | inactive |
